Among the data in PubChem BioAssay (NCI) are growth values, retold here.

Each structure is given as a SMILES string. Compounds without any hit were thinned out: in the full panel of roughly 83,000, 20% have a hit.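 Each cell line was grown in a 96-well plate and treated with one concentration of compound for 48 hours. Values below 10 were considered active.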 A number with no mark means an inactive call. Activity calls are given as the source filed them.

This test has as its system HL-60(TB) leukemia. The test is described as follows: NCI-60 one-dose screen, 48 h (100 = growth as untreated, 0 = no growth, -100 = all killed). Conditions: 10 µM unless noted.
On to `CCN(CC)CCCNCc1cc(-c2ccccc2)nc2ccccc12`, for which the growth was -19.3% (active).

With `COc1cnc2c(c1)C(=O)c1c-2n(CCCn2ccnc2)c(=O)c2cc(Cl)ccc12`, the growth was -26.1% (active).

In the case of `Cn1c(=O)c2c(nc(Br)n2CCC(=O)Nc2ccc(F)cc2)n(C)c1=O`, the growth was 91.8%.

On to `CCOC(=O)c1ccc(N2C(=O)C(Cl)(c3ccccc3)C2c2ccco2)cc1` (stereo not given), for which the growth is 66%.

As to `COC(=O)[C@@]12OC[C@]34[C@H]([C@@H](O)[C@@H]1O)[C@@]1(C)[C@H](O)C(=O)C=C(C)[C@@H]1C[C@H]3OC(=O)C(OC(C)=O)[C@@H]24` (stereo not given in full), the growth was -59% (active).

For `Cn1cc(-c2nonc2-c2cn(C)c3ccc(Br)cc23)c2ccccc21`, the growth was -18.9% (active).

As to `O=C1C=Cc2ccccc2/C1=C/c1[nH]c(=O)[nH]c1O`, the growth is 43.3%.

As to `CC1CC(O)C2C3(C)CCCC2(COC3=O)C12CCC1(CCOC1=O)O2` (stereo not given), the growth was 121%.

As for `Cl[C@@H]1CCO[C@H](c2cc3ccccc3c3ccccc23)C1`, the growth is 92.9%.

Turning to `CN(C)c1ccc(Nc2c3ccccc3nc3ccccc23)cc1`, the growth is -2.21% (active).

As for `CCOc1c(Br)cc(C2C(C(=O)OC)=CN(C)C=C2C(=O)OC)cc1OC`, the growth was 35.5%.

For `CN(C)c1ccc(N=Nc2cccc3ccccc23)cc1`, the growth is 77.4%.

Take `CCCCCCN(C)Cc1ccc(OCCOc2ccc(CN(C)CCCCCC)cc2)cc1`: the growth was -43.4% (active).

As for `CC(C)N(Cc1ccccc1)c1c(Cl)ssc1=O`, the growth is 113%.

Turning to `COc1ccccc1Cn1cc2c(c1-c1ccccc1)CCc1cnoc1-2`, the growth is 19.4%.

With `COc1ccc(/C=C/C(=O)CCC(=O)O)cc1OC`, the growth was 96.7%.

For `O=C1Nc2ccc(Br)cc2C12Oc1ccccc1C1CC(c3ccc(F)cc3)=NN12` (stereo not given), the growth was 92.9%.

`CNc1ccc(CSc2ccc(C)cc2)cc1`: the growth is 11.8%.

In the case of `COc1ccc(C2c3ccc4ccccc4c3Oc3ncnc(N)c32)cc1` (stereo not given), the growth is 89%.

On to `CCCCCn1cnc2c(=S)nc[nH]c21`, for which the growth is 95%.

On to `CCOC(=O)c1c(C)nc2c(c1N)/C(=C/c1ccccn1)C(=O)N2Cc1ccccc1`, for which the growth was -5.96% (active).

Consider `COC(=O)c1c2c(c(C)[n+]([O-])c1C)C(=O)C=C(NCc1ccc(Cl)cc1)C2=O`, for which the growth is -30.5% (active).

Regarding `C/C(=C(\c1ccc(OCCN2CCOCC2)cc1)c1ccc(OC(=O)C2CCCCC2)cc1)c1ccc(Cl)cc1`, the growth was 96.4%.

`COc1ccc(/C=C2\CCCC3=C2NC(C)=NC3c2ccc(OC)c(OC)c2)cc1OC` (stereo not given): the growth was -6.62% (active).

With `COc1ccc(NC(=O)n2nc(/C=C\c3ccc(O)c(OC)c3)cc2/C=C\c2ccc(O)c(OC)c2)cc1`, the growth was 5.32% (active).
